Screening data deposited in PubChem by National Center for Advancing Translational Sciences (NCATS).
Only some compounds are listed: those with a hit (about 0.96% of all), similar ones and a draw of the others.
TRHR agonist-1 = agonists of human TRH receptor; P34981; TRHR cells, calcium flux fluo-8, FDSS agonist mode; activation, % at 2 µM; 360,000 compounds, 0.18% hits; in the data active means activation above about 30%; further: 0% is about no effect
Target sequence (P34981 whole entry, looked up): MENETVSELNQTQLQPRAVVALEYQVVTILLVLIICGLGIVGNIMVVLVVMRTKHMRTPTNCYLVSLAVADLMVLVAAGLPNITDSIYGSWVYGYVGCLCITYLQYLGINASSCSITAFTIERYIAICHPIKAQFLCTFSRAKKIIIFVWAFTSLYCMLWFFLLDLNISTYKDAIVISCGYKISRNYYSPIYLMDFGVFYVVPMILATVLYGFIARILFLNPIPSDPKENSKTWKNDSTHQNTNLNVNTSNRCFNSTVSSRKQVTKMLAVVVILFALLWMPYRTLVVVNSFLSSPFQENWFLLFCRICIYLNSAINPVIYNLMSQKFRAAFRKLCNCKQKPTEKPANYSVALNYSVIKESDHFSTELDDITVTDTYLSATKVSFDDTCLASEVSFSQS
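Agonist-mode FDSS calcium read (Ex 480/Em 530, 1 s cycles) in 1536-well TRHR cells with fluo-8 dye, after 10-cycle baseline and 23 nL compound addition; TRH at EC20 (10 nM final) added afterwards for the enhancer phase.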
TRPV1 potentiator = human TRPV1 potentiation; AID 540277; TRPV1-expressing cells, Fluo-8 calcium influx, capsaicin EC20 potentiation; 320,000 compounds, 0.02% hits; potentiation, % at 8.33 µM; in the data active means potentiation above about 80%; inconclusive means between about 30% and that limit; further: 0% is about no effect
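Cells expressing TRPV1 were dye-loaded with Fluo-8 and read kinetically: 10 s baseline, 3 min after compound (agonist portion), then 2 min after EC20 capsaicin (allosteric enhancer portion). Calcium-bound dye fluorescence at 480/520 nm.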
TRPV1 agonist = human TRPV1 agonism; AID 540275; TRPV1-expressing cells, Fluo-8 calcium influx, agonist mode; activation, % at 8.33 µM; Q8NER1; 320,000 compounds, 0.19% hits; in the data active means activation above about 80%; inconclusive means between about 30% and that limit; further: 0% is about no effect
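TRPV1-expressing cells were cultured overnight at 35.5C and loaded with Fluo-8 calcium dye for 40 to 90 min at room temperature. After a 10 s baseline, compound was added and calcium influx was read kinetically for 3 min (ex 480/em 520 nm).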
TRHR enhancer-1 = allosteric enhancers of human TRH receptor. P34981. TRHR cells, fluo-8 calcium fluorescence, EC20 TRH enhancement. enhancement, % at 2 µM. 360,000 compounds, 0.66% hits; in the data active means enhancement above about 30%; further: 0% is about no effect
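TRHR-expressing cells loaded with fluo-8 calcium dye were read kinetically (ex 480/em 530) during compound addition, then stimulated with an EC20 of TRH (10 nM final). Enhancement of the Gq-mediated intracellular calcium response was scored.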
TRPML1 agonist = human mucolipin-1 channel agonism; TRPML1-expressing cells, Ca2+ dye fluorescence, FDSS; activation, % (no concentration beside the values); 410,000 compounds, 0.12% hits; AID 624414; in the data active means activation above about 50%; inconclusive means mostly about 30% to 49%; further: 0% is about no effect
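Tet-induced TRPML1-DL cells, 1,500 per well, cultured overnight, were loaded with a no-wash Ca2+ dye for 45–90 min. Calcium fluorescence was recorded on the FDSS for 110 s after compound addition, before the EC80 agonist (4 uM 54-4) was added.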
TRPML1 inh = inhibitors of human TRPML1 channel. Q9GZU1. TRPML1-inducible cells, Ca2+ dye fluorescence, FDSS; active compounds read low; inhibition of EC80 agonist-evoked calcium signal. activity change, negative = inhibition, % (test concentration not listed). 390,000 compounds, 0.02% hits. AID 624415; in the data active means activity change below about -50%; inconclusive means between about -30% and that limit;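 further: stimulus is agonist 54-4 at its EC80 concentration; on the % scale 0 is the no-effect control and ±100 the full control effect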
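Calcium fluorescence in TRPML1-DL cells induced overnight with Tet: a 110 s read after compound pin addition, then a 110 s antagonist read after challenge with 54-4 at 4 uM final (EC80).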
TRHR enhancer-2 = confirmation of human TRH receptor allosteric enhancers; activity change, negative = inhibition, % at 46.1 µM; TRH receptor cell assay, enhancer confirmation qHTS; shares compounds with TRHR enhancer-1; AID 493076; 970 tested, under 10 active;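 further: compound effect scored on response to added TRH at EC20 of 10 nM; 0% is about no effect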
TRHR agonist-2 = human TRH receptor agonism confirmation; shares compounds with TRHR enhancer-1; Potency, µM (top dose mostly 46.1 µM), for inactives: top-dose activation, hits mostly activators; 970 compounds, 8% hits; AID 493078; TRHR-expressing cells, agonist activation read-out; further: potency means the concentration at half of the fitted maximal effect; 0% is about no effect; nearly all actives have a fitted effect of over 75% in size
Numbers without * were called inactive; ? = inconclusive; . = no result shown; ! = a repeat was not active. Unless noted, the call rests on the fitted dose curve; in most records, active means well fitted curve in the direction sought with a large enough effect; inconclusive means small, poorly fitted or top-dose-only effect, or another doubt; inactive means no such curve, though single readings can be large; an effect the other way counts as inactive or inconclusive.

SMILES	TRHR agonist-1	TRPV1 potentiator	TRPV1 agonist	TRHR enhancer-1	TRPML1 agonist	TRPML1 inh	TRHR enhancer-2	TRHR agonist-2
CCOc1ccc(NC(=O)CN(C)CC(=O)Nc2cc(Cl)ccc2C#N)cc1OCC	-1	1	-2	-4	1	16	.	.
COC(=O)c1nc(Nc2cc(F)cc(F)c2)nc(NC2CCCC2)n1	2	.	.	-1	.	.	.	.
CNC(=O)Nc1ccc(C2SCCS2)cc1	0	-25	29	7	0	0	.	.
COc1ccc(CN2C(=O)N(c3ccccc3)C(=O)C2c2ccccc2)cc1COc1ccc(NC(C)=O)cc1 (stereo not given)	.	.	.	.	0	.	.	.
COc1ccc(C2Nc3ccccc3C(=O)N2NS(C)(=O)=O)cc1 (stereo not given)	0	5	3	2	-1	-7	.	.
O=c1[nH]c(N2CCN(Cc3ccccc3)CC2)nc2c1CCC2	-1	-2	0	41*	2	34	-3	-1%
O=C(NNC(=O)c1n[nH]c2ccccc12)c1ccccc1	0	-10	-4	49*	0	4	?	7%
Oc1c(C=C2N=c3ccccc3=N2)sc(=S)n1C1CCCCC1	0	1	-1	41*!	-1	-11	-2	-1%
CC(O)COCC1OC2OC3C(COCC(C)O)OC(OC4C(COCC(C)O)OC(OC5C(COCC(C)O)OC(OC6C(COCC(C)O)OC(OC7C(COCC(C)O)OC(OC8C(COCC(C)O)OC(OC1C(OCC(C)O)C2OCC(C)O)C(OCC(C)O)C8OCC(C)O)C(OCC(C)O)C7OCC(C)O)C(OCC(C)O)C6OCC(C)O)C(OCC(C)O)C5OCC(C)O)C(OCC(C)O)C4OCC(C)O)C(OCC(C)O)C3OCC(C)O (stereo not given)	.	.	.	.	0	.	.	.
COc1ccc(NC(=O)C(C)N(c2ccccc2)S(C)(=O)=O)cc1 (stereo not given)	-1	.	.	5	-1	7	.	.
CS(=O)(=O)N(CC(=O)Nc1ccccc1C(=O)N1CCCC1)c1cccc([N+](=O)[O-])c1	-1	12	-2	10	0	-16	.	.
CC1C(=O)CC(c2ccccc2)NC1c1ccccc1 (stereo not given)	0	-2	17	45*	1	-1	-4	2%
O=[S+]([O-])(c1ccc2c(c1)OCCO2)N1CCN([S+](=O)([O-])c2ccc(F)cc2Br)CC1	0	.	.	-3	.	.	.	.
O=c1c2[nH]c3ccccc3c2ncn1CCC1=CCCCC1	0	6	1	-6	0	-10	.	.
COc1ccccc1C/C(N)=N/OC(=O)c1cccs1	0	3	1	47*	-1	-3	-2	-1%
CN(C)c1ccc(C(C(=O)NCC2CCCO2)N(C(=O)c2snc(C(N)=O)c2N)c2ccc3c(c2)OCO3)cc1 (stereo not given)	-1	12	4	53*	1	-3	-4	0%
COc1cccc(NC(=O)CN(c2ccc(C)cc2)S(=O)(=O)c2c(C)nn(C)c2C)c1	33*	-1	0	0	0	-3	-3	7%
Nc1nonc1/C(=N/O)N1CCN(CCO)CC1	1	-8	-2	88*	-1	-15	-1	0%
COc1ccc(Nc2nc(N)c([N+](=O)[O-])c(N3CCN(C)CC3)n2)cc1	0	10	-1	46*	0	1	1	1%
COc1ccc(O)c(C(=O)c2coc(=N)c(C(=O)Nc3ccc(SC(F)F)cc3)c2)c1	29	-15	5	-5	7	-16	-8	?
O=C(NCc1ccccn1)[C@@H]1C[C@H]1[C@@H](NP(=O)(c1ccccc1)c1ccccc1)c1ccccc1	0	-38	?	-13	0	-26	.	.
Cc1ccccc1N1C(=O)c2cccc3c(N(C)CCO)ccc(c23)C1=O	41*	-5	29	0	0	5	1	18µM*
C(=Nc1ccc2ccccc2n1)c1ccccn1	.	.	.	.	-1	.	.	.
O=C(c1ccco1)N1CCN(C(c2cccs2)c2sc3ncnn3c2O)CC1 (stereo not given)	0	22	-1	1	0	7	.	.
O=C(NC(=S)Nc1cccc2c(O)cccc12)c1ccccc1[N+](=O)[O-]	0	-7	6	50*	0	-18	-2	0%
SMILES	TRHR agonist-1	TRPV1 potentiator	TRPV1 agonist	TRHR enhancer-1	TRPML1 agonist	TRPML1 inh	TRHR enhancer-2	TRHR agonist-2
O=C(NC1CCCCCC1)c1ccc(=O)n(Cc2ccccc2)n1	0	0	18	55*	5	3	-4	0%
O=c1c2ccccc2c(/C=N/NS(=O)(=O)c2ccccc2)c(O)n1-c1ccccn1	32*	-5	5	27	14	10	-6	4%
O=[N+]([O-])c1cccc(N=Cc2sc3ccccc3c2O)c1	1	-1	-4	43*	.	.	-3	0%
CCN(CC)CCN1C(=O)c2ccccc2NC1c1ccc(OC)c(COc2ccc(NC(C)=O)cc2)c1 (stereo not given)	.	.	.	.	-1	.	.	.
CN(C)c1ccc(/C=C/c2nc3ccccc3o2)cc1	.	.	.	.	0	.	.	.
CCc1ccc(NC(=O)C[n+]2cc(-c3ccc(C)cc3)n3c2CCC3)cc1	0	-11	0	42*	5	15	-1	-1%
O=C(COC(=O)c1cnccn1)Nc1c(Cl)cc(Cl)cc1Cl	1	-7	1	47*	2	6	-2	-1%
Cc1csc(N2CCCC2=O)n1	0	-1	-10	41*	0	-14	5	-1%
Cc1ccc2[nH]c(=O)c(CN(CCCO)Cc3nnnn3Cc3ccccc3)cc2c1	.	.	.	.	0	.	.	.
Cc1cc(Cl)ccc1NC(=S)NCc1ccccc1	0	-29	?	4	-1	4	.	.
Cc1ccc2[nH]c(CCN(C)C)c(CC#N)c2c1	0	-14	5	66*	0	-13	-6	?
Cc1ccc(N2CCN(C(=O)c3cc(C(=O)c4ccccc4C)c[nH]3)CC2)c(C)c1	-1	1	?	86*	5	3	1	0%
CNCc1nc(-c2ccc[nH]2)c2cc(Cl)ccc2n1	.	.	.	.	0	.	.	.
CC1=CC(=C(C#N)c2nc3ccccc3s2)C=C(C)N1CC1CCCO1 (stereo not given)	39*	-5	?	5	26	-24	?	18µM*
CCN(CC)c1nc2c(s1)C(=O)NCCC2	0	?	-3	51*	1	8	-5	0%
O=S(=O)(c1cccnc1)N1CCN(c2nc(-c3cccs3)nc3ccccc23)CC1	.	.	.	.	-1	.	.	.
CC(=O)c1nnn(-c2nc(N3CCCC3)nc(N(c3ccccc3)c3ccccc3)n2)c1C	1	-19	-1	45*	-1	-3	-3	4%
O=C(c1cn(CC(=O)N2CCCCC2)c2ccccc12)C1CC1	0	23	3	51*	0	-6	-2	-1%
CCOc1ccc(CN(C(=O)/C=C/c2ccco2)C2CCS(=O)(=O)C2)cc1 (stereo not given)	41*	3	2	-8	1	-14	1	1%
